Luc counter: Counterscreen for Luciferase (Kinase-Glo TM) Inhibition; Luciferin 4-monooxygenase (Photuris pensylvanica), Q27757; Kinase-Glo luciferase, ATP luminescence, 8 min; Potency, µM (titrated, usually from 38.3 µM), for the others: at the top dose activity change, negative = inhibition, actives largely listed as inhibitors; 200,000 tested, 0.28% active; AID 1379, 2008; note: % is set by controls: 0 for no effect and ±100 for the full control effect; nearly all actives have a fitted effect of over 60% in size
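Light output from Kinase-Glo luciferase with luciferin and 10 uM ATP in 50 mM imidazole pH 7.2, KCl, MgCl2, Tween 20, BSA; compound pin-delivered, 8-min ambient incubation, then luminescence read.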
Rab9 prom act: qHTS Assay for Rab9 Promoter Activators. Potency, µM (series often up to 9.22 µM), for the others: at the highest dose activation, negative = inhibition, usual class: activators. Huh7 Rab9 promoter-luciferase reporter, luminescence, 24 h. 320,000 tested, 2.8% active. AID 485297, 2010; note: % of control where 0% means no effect; nearly all actives have a fitted effect of over 60% in size
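Cells were plated at 1500 per well in reduced-serum medium with 10% FBS and left 2 h. Compound in DMSO was then added for 24 h at 37 °C. Reporter signal was read by luminescence after 10 min with luciferase detection reagent.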
FLuc modulator: qHTS profiling assay for firefly luciferase inhibitor/activator using purifed enzyme and Km concentrations of substrates (counterscreen for miR-21 project); Luciferin 4-monooxygenase (Photinus pyralis), P08659; purified FLuc, Km substrates, luminescence inhibition; Potency, µM (series often up to 57.5 µM), for inactives: at the highest dose activity change, negative = inhibition, most hits filed as inhibitors; 360,000 tested, 6.9% active; AID 588342, 2011;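 note: plate controls were vehicle for no effect and reference inhibitor for full effect; nearly all actives have a fitted effect of over 55% in size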
Target sequence (P08659 whole entry, looked up): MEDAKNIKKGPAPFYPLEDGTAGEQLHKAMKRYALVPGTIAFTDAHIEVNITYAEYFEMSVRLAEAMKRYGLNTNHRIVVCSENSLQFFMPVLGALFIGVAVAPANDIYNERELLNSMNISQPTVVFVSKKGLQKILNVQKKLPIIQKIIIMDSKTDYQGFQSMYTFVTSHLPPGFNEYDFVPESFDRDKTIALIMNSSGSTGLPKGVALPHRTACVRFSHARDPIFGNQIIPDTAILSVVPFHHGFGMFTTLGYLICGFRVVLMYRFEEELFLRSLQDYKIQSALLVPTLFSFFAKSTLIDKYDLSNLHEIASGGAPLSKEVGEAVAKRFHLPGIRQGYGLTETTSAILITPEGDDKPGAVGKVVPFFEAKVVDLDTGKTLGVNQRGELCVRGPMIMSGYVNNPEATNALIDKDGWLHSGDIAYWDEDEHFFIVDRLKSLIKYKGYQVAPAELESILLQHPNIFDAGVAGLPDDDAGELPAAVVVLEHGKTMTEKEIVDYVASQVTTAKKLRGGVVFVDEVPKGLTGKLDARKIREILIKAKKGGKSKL
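Purified P. pyralis luciferase (10nM final) with 10uM D-luciferin and 10uM ATP (Km levels) in 50mM Tris acetate pH 7.5, 10mM Mg acetate, 0.01% Tween-20, 0.05% BSA; qHTS 6-point titration, ~60 µM downward; luminescence read.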
NPC1 promoter act: qHTS Assay for NPC1 Promoter Activators. Huh7 NPC1 promoter luciferase reporter, 24 h. Potency, µM (top dose mostly 9.22 µM), for the others: top-dose activation, actives largely listed as activators. 320,000 tested, 2.4% active. AID 485313, 2010; note: % of control where 0% means no effect; nearly all actives have a fitted effect of over 60% in size
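Luciferase expression driven by the NPC1 promoter was measured in stably transfected Huh7 cells after a 24 h compound incubation, using a luciferase reagent and a luminescence read.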
ELG1 genotoxic: qHTS screen for small molecules that induce genotoxicity in human embryonic kidney (HEK293T) cells expressing luciferase-tagged ELG1. 330,000 tested, 1.3% active. Potency, µM (series often up to 46 µM), inactives show top-dose activity change, positive = activation, most hits filed as activators. HEK293T ELG1-luciferase reporter, luminescence, 16 h; note: % of control where 0% means no effect; nearly all actives have a fitted effect of over 60% in size
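Quantitative HTS format in 1536-well plates. HEK293T ELG1-luciferase reporter cells receive test compound and are incubated 16 hr at 37 °C, 5% CO2; ONE-Glo added, 30 min room temperature, then luminescence read.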
SMN2 splice up: qHTS Assay for Enhancers of SMN2 Splice Variant Expression. HEK293 SMN2-luciferase splicing reporter, luminescence, 30-36 h. Potency, µM (top dose mostly 46.1 µM), for the others: at the highest dose activity change, positive = activation, hits mostly activators. 210,000 tested, 2.8% active. AID 1458, 2008; note: % of control where 0% means no effect; nearly all actives have a fitted effect of over 55% in size
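HEK293 cells carry an SMN2 minigene-luciferase reporter in which exon 7 inclusion puts luciferase in frame. Cells were seeded at 2000 cells/well, attached for 10-12 hours, then exposed to compounds for 30-36 hours at 37C before ONE-Glo luminescence.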
* marks the source's active call; other numbers are inactive results; ? = inconclusive; / = no result given. Only some compounds are listed: those with a hit (about 7.3% of all), similar ones and a draw of the others. Calls come from the whole dose curve; as a rule, active = well fitted curve in the direction sought with a large enough effect; inconclusive = small, poorly fitted or top-dose-only effect, or another doubt; inactive = no such curve, though single readings can be large; an effect the other way counts as inactive or inconclusive. Potency is the fitted concentration of half-maximal effect.

SMILES	Luc counter	Rab9 prom act	FLuc modulator	NPC1 promoter act	ELG1 genotoxic	SMN2 splice up
CC(C)(C)C(=O)Cn1ncc(N2CCOCC2)c(Br)c1=O	2.9%	26.1%	-2.4%	6.9%	8.8%	7.0%
O=C(N/N=C/c1cn(-c2cccs2)nc1-c1ccccc1)c1ccccc1Br	1.2%	8.2%	6.75µM*	7.1%	3.1%	?
COc1ccc(C(C)(C)C)cc1NC(=O)c1ccc2ncsc2c1	/	27.0%	?	22.7%	21.5%	/
CN(C)S(=O)(=O)c1ccc(Cl)c(NC(=O)COC(=O)CCC(=O)c2cccs2)c1	/	13.9%	-3.8%	0.3%	1.1%	/
CCOC(=O)c1nc(NCc2ccccc2)sc1C	/	23.9%	?	19.0%	11.8%	/
O=C(NCC(=O)N1CCCC(C(F)(F)F)C1)c1ccc(Oc2ccccc2)cc1 (stereo unspecified)	/	2.51µM*	0.269µM*	?	?	/
Cc1cc(N/N=C/c2ccccc2O)nc(N2CCOCC2)n1	/	-0.1%	12µM*	3.5%	0.0%	/
CC(Oc1ccc(Cl)cc1Cl)c1nc(-c2ccc(NC(=O)c3cccnc3)cc2)no1 (stereo unspecified)	1.7%	1.9%	1.1%	0.0%	-20.1%	-87.1%
C=CCc1c(C)nc(-c2ccccc2)nc1N/N=C(\C)c1ccccc1	0.8%	-0.8%	16.9µM*	-0.2%	0.4%	-10.2%
Cc1ccn2cc(C(=O)Nc3nnc(C)s3)nc2c1	/	3.16µM*	15.1µM*	?	?	/
CC(=O)Nc1ccc(S(=O)(=O)NC2(C(F)(F)F)C(=O)Nc3c2c(=O)[nH]c(=O)n3-c2ccc(C)cc2)cc1 (stereo unspecified)	/	/	-13.9%	/	/	-3.5%
O=C(O)CCNS(=O)(=O)c1cccc2nsnc12	/	0.5%	-3.0%	-2.5%	-1.3%	/
CN(c1ccccc1)S(=O)(=O)c1cccc(C(=O)OCC(=O)NCc2ccccc2)c1	/	/	/	/	-2.8%	/
Nc1ccccc1-c1nc2ccccc2s1	2.6%	3.98µM*	10.7µM*	?	?	?
O=C(/C(=C/c1ccc(Cl)cc1)c1nc2ccccc2[nH]1)c1cccs1	-2.9%	-52.2%	?	-0.2%	?	-75.4%
Cc1ccc2nc(SCC(=O)N3CCN(C(=O)c4ccco4)CC3)[nH]c2c1	2.1%	1.6%	-5.3%	-0.4%	0.4%	11.4%
O=C(CN1C(=O)NC(CCc2ccccc2)C1=O)Nc1cccc(Br)c1 (stereo unspecified)	/	/	/	/	-3.1%	/
CC(=O)c1cccc(NC(=S)NC(=O)c2ccc(C)cc2)c1	4.1%	1.41µM*	10.7µM*	3.16µM*	?	11.2µM*
O=C(NC1CCCCC1)c1ccc(CS(=O)(=O)Cc2ccccc2F)o1	-3.9%	21.5%	-3.3%	10.7%	8.1%	10µM*
O=C(Nc1ccccc1C(F)(F)F)N1CC=C(c2c[nH]c3ccccc23)CC1	/	/	-14.7%	/	/	/
O=C(Nc1ccc(F)c(Cl)c1)N1CCC2(CC1)Oc1ccccc1C(=O)N2Cc1ccccc1F	/	/	-0.3%	/	/	-7.3%
Oc1ccc(/C=N/Nc2nc(-c3ccc(Cl)cc3)cc(C(F)(F)F)n2)cc1	3.0%	-3.2%	26.9µM*	1.5%	-7.4%	-24.1%
Cc1cccnc1Nc1nc(-c2ccc(O)cc2)cs1	-8.9%	3.55µM*	6.75µM*	?	?	25.1µM*
COc1cc(NC(=O)Nc2cccc(Cl)c2)c(C(=O)O)cc1OC	/	-2.7%	26.9µM*	-7.2%	6.1%	/
CCc1ccc(NCc2nc3ccccc3c(=O)[nH]2)cc1	3.7%	2.82µM*	10.7µM*	?	3.26µM*	10µM*
O=C(c1ccc2c(c1)OCCCO2)c1cccs1	-5.6%	2.24µM*	6.75µM*	1.12µM*	?	12.6µM*
Cc1ccc(O)c(-c2cc(-c3ccccc3F)[nH]n2)c1	-7.8%	-0.3%	13.5µM*	-1.6%	11.2µM*	11.2µM*
CN(CCO)c1c2c(nc3cc(-c4cccc(F)c4)nn13)CCCC2	3.1%	3.55µM*	23.9µM*	3.55µM*	?	23.3%
CCOc1ccccc1-c1nc(-c2ccc(C)nc2OC)no1	-2.0%	3.16µM*	9.53µM*	4.47µM*	?	?
